# From the supplement of paper PMC12067093, “Discovery and optimisation of a covalent ligand for TRIM25 and its application to targeted protein ubiquitination” (Chemical Science, 2025)
# About 21,000 targets were measured; listed, in parts, are those with the largest changes and a random draw of the rest.
# Compound: Cc1cc(ccc1-c1ccccc1)C(=O)N1CCCN(CC1)C(=O)CCl [compound 10]
# Assay: probe-labelled cysteine peptide fold change vs DMSO (competition) (log2 fold change); higher = less target engagement (more negative = stronger competition)
# Settings: 10 µM; THP-1; incubation time: 4 h
# 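Further: competitive profiling in live THP-1 cells: cysteine peptides tagged with an iodoacetamide desthiobiotin (IA-DTB) probe, intensity after compound treatment relative to DMSO-treated cells.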
row,Target,probe-labelled cysteine peptide fold change
1,HDAC8_Q9BY41_153_KDEASGFCYLNDAVLGILR (UniProt Q9BY41),-0.0393
2,HEATR3_Q7Z4Q2_57_ECACAGLAR (UniProt Q7Z4Q2),-1.43
3,HERC2_O95714_1037_ISSCLDFEQHSR (UniProt O95714),0.0441
4,HDAC10_Q969S8_23_LLWDDPECEIERPER (UniProt Q969S8),-0.294
5,HINT1_P49773_38_CLAFHDISPQAPTHFLVIPK (UniProt P49773),0.0727
6,HERC2_O95714_1201_ERDDHEELAWPGIMESFFTGQNCR (UniProt O95714),-0.0998
7,GSPT1_P15170_464_TAGTICLETFK (UniProt P15170),0.00954
8,HDAC10_Q969S8_508_LLCVALGQLDRPPDLAHDGR (UniProt Q969S8),0.15
9,FGR_P09769_415_LIKDDEYNPCQGSK (UniProt P09769),-0.148
10,GFPT1_Q06210_264_VDSTTCLFPVEEK (UniProt Q06210),-0.0167
11,HDHD5_Q9BXW7_392_DLCFSPGLMEASHVVNDVNEAVQLVFRK (UniProt Q9BXW7),-0.183
12,HBS1L_Q9Y450_84_LYSCLDHMR (UniProt Q9Y450),0.0793
13,GATM_P50440_50_NSCAADDK (UniProt P50440),-0.478
14,GABPA_Q06546_69_LQCSLDAHEICLQDIQLDPER (UniProt Q06546),0.331
15,GTPBP3_Q969Y2_188_QLDGELGHLCR (UniProt Q969Y2),-0.0966
16,GOLGA2_Q08379_984_ERPGLGSNPCIPFFYR (UniProt Q08379),-0.149
17,GEMIN5_Q8TEQ6_82_VSGFTFSHHPGQYNLCATSSDDGTVK (UniProt Q8TEQ6),0.193
18,HDAC4_P56524_777_LAVGCVVELVFK (UniProt P56524),0.157
19,GPD1L_Q8N335_216_NIVAVGAGFCDGLR (UniProt Q8N335),-0.0284
20,GFI1_Q99684_155_GAGLGLFCEPAPEPGHPAALYGPK (UniProt Q99684),-0.225
21,FYCO1_Q9BQS8_293_LTCLVAELQK (UniProt Q9BQS8),0.0275
22,HCK_P08631_241_LSVPCMSSK (UniProt P08631),-0.0986
23,HK3_P52790_840_AAQLCGAGVAAVVEK (UniProt P52790),0.169
24,HELZ_P42694_101_AVLCCMQLK (UniProt P42694),-0.198
25,GSTP1_P09211_102_DQQEAALVDMVNDGVEDLRCK (UniProt P09211),0.0332
26,GIT1_Q9Y2X7_576_KGVSASAVPFTPSSPLLSCSQEGSR (UniProt Q9Y2X7),-0.316
27,GFM2_Q969S9_248_LLWNCNSNDGK (UniProt Q969S9),-0.353
28,HDAC6_Q9UBN7_539_PATEAELLTCHSAEYVGHLR (UniProt Q9UBN7),-0.137
